Assay results from the supplement of paper PMC6555819.

The sequences below were run on THRa homodimer (NR concentration 90 nM) (assay: PBM binding z-score (relative to random genomic background probes); higher = stronger binding; sequences stand for … in GC…GCGATTGACAGCGTAGAATGAAGG).
Method in brief: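 Ligand-free nuclear receptor dimers were bound for 1 h to custom Agilent 4×180K protein-binding microarrays. Detection used antibodies against each partner (one per run). Binding z-scores rest on regression-normalized fluorescence, with random background probes as the reference.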

Sequence | PBM binding z-score
ATCGAAAGGTCGTGTGGTGAGTATACAGAAAGGC | 0.842
CGTCCAAGGTCATCGGAGGTCAGTGAAGACAGAT | 3.48
CCATACAGGTGAGAAGGTAACTCAGCCTCGATTA | 0.348
ATCGAAAGGTCGACGAGGTGAGTCTACACCGTTT | 1.04
CCTCGAAGGACAGAAGGTCAGAGCTGTCCGCTTT | 0.0154
CCTATTAGTTGACCGTAAGGGCAACCGAAGCTCG | 1.78
TAGCCTAGGTCATGCAGGGGCCAGTATAGAAAGC | 0.474
CCTACTCGGCCATTCAGAGGTCATTGATCATATG | 1.99
CCTCGGAGGACAGAAGGTCAGAGCTGTCCGCTTT | -0.0461
GCGACTGGTGCAAAGCAGGTTACCATAAGGTTGG | -0.397
CGTCCAAGGTCAGAGAGGTCAATGAATGCCGAGT | 2.88
CCTATTAGTTGACCATAAGGGCTACCGAAGCTCG | 0.305
CAAACTAGGGCACAGAGGTCAAAGTCCGTGCGTA | 1.32
TAGCCCAGGTCATGCGGGCCAGTATAGTGTCGGC | 2.4
CCGAGTTGGTTATGGGGCATTCAGGCAACGGTGA | 0.472
GCTACAGGGTCAAGGCCAGAGTACGCGTATTGAT | 1.38
CCTACTGGGCCATCATGTCATTGATATCAACGTT | 0.122
TCATATAGGTAAGACAGGTGAAAGTCGGCATCTA | 0.209
CCTAGTTGGTGAAGGTCACACACGCTATAGGTAC | 1.2
ATCTCTAGGTAAACATAGTTCAGTGAATGCAAAT | 0.425

Sequence | PBM binding z-score
TCATATAGGTAATTCAGGTGAAAGTCGGCATCTA | 1.8
CCTAGCTGGCCAGGGTCACTCAAGCATTTCGCTT | 0.857
TCATATAGGTAGAGGTGAAAGTCGAACGATATGA | -0.0362
TCGAGTAGGTTAGGAGCATTCAGAATGGCGTCGA | -0.881
ACTTACGGGGCAACGAGGTTATAGCACGCGTATA | 0.279
AGAATGAGGTTATTAAGATCTGGGAATTGCGGTC | 0.599
CCTGCTAGGCCAATGGTCAGCTAAAGCAGCTCGC | -0.709
CGTCCAAGGTCAAAGGAGGTCAGTGAAGACAGAT | 2.98
CGAACTAGGTCAGAACAGGACAGTGAGGGATGAT | 0.102
TCATATAGGTAAGGGTGAAAGTCGAACGATATGA | -0.108
CAAACTAGGTTACGAAAGGTCAAAGTCGAATGAC | 1.51
TCTAATAGTTGAAGGGCAACCGACGAGTCCGTTT | -0.423
GCTGCTAGGTCAGGTAGGTCAGCTAACGGGTACG | 0.866
CCTTACGGGTCACTTCAGGTTATAGCATCGGAGT | 1.29
CCGACTGGGGCAAAGGTTACCATACTCAGTACGA | -0.211
GATACAGGGTTAGCTAGAGGCCAGAGTATGGAAA | -0.252
GCGACTGGGGCAAAGCAGGTTACCTTAAGGTTGG | 1.82
GCGACTGGGGCATCAGCAGGTTACCATCACTTAA | 0.0403
AGAATGAGGTTATTAGGATCAGGGAATTGCGGTC | 1.11
ATACCATGGTGATCGTGAGGTCGTTGATACTAAC | 1.85
